ELG1 genotox: induces genotoxicity in HEK293T cells with luciferase-tagged ELG1. HEK293T ELG1-luciferase reporter, luminescence, 16 h. Potency, µM (top dose mostly 46 µM), usual class: activators. 330,000 compounds, 1.3% hits; further: nearly all actives have a fitted effect of over 60% in size
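16 hr compound incubation (37 °C, 5% CO2) of HEK293T cells carrying luciferase-tagged ELG1; luciferase then measured by ONE-Glo luminescence after 30 min at RT.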
NPC1 prom act: NPC1 promoter activation; Huh7 NPC1 promoter luciferase reporter, 24 h; Potency, µM (highest dose often 9.22 µM), most hits filed as activators; 320,000 compounds, 2.4% hits; further: nearly all actives have a fitted effect of over 60% in size
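In 1536-well qHTS, Huh7 cells harboring an NPC1 promoter–luciferase construct received compound for 24 h; activation was quantified by luminescence following luciferase reagent addition.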
Rab9 prom act: activates the Rab9 promoter; Potency, µM (series often up to 9.22 µM), most hits filed as activators; 320,000 compounds, 2.8% hits; Huh7 Rab9 promoter-luciferase reporter, luminescence, 24 h; further: nearly all actives have a fitted effect of over 60% in size
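Stable Rab9-luc Huh7, 1500 cells/well, 2 h settle; cmpd in DMSO, 24 h, 37 °C/5% CO2; luciferase reagent 10 min RT; luminescence.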
FLuc counter: firefly luciferase modulation, counter-screen for miR-21 project; P08659; Potency, µM (series often up to 57.5 µM), usual class: inhibitors; AID 588342; purified FLuc, Km substrates, luminescence inhibition; 360,000 compounds, 6.9% hits; further: nearly all actives have a fitted effect of over 55% in size
Target sequence (P08659 whole entry, looked up): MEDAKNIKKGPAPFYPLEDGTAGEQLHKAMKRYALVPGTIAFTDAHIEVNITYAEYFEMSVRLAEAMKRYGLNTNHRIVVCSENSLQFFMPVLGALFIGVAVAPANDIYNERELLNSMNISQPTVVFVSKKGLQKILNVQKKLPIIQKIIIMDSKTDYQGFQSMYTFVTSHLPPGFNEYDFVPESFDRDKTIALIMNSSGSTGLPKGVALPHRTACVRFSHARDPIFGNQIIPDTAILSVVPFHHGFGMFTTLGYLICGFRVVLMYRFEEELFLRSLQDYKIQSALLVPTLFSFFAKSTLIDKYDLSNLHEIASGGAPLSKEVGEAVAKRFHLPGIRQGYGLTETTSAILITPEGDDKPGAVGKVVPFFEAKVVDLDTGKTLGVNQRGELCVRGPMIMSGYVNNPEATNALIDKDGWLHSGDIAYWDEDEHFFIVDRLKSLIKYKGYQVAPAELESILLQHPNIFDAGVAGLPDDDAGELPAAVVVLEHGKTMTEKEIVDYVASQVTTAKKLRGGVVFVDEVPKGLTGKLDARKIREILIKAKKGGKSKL
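Purified P. pyralis luciferase, 10 nM final, with Km-level 10 uM D-luciferin and 10 uM ATP in 50 mM Tris acetate pH 7.5, 10 mM Mg acetate, 0.01% Tween-20, 0.05% BSA; 6-point qHTS titration about 60 µM downward; luminescence read.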
SMN2 splice up: SMN2 splice variant enhancement. 210,000 compounds, 2.8% hits. HEK293 SMN2-luciferase splicing reporter, luminescence, 30-36 h. Potency, µM (top dose mostly 46.1 µM), hits mostly activators. AID 1458; further: nearly all actives have a fitted effect of over 55% in size
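HEK293 cells carry an SMN2 […]–luciferase reporter in which exon 7 inclusion puts luciferase in frame. Cells were plated 10-12 h before compound addition, then incubated 30-36 h at 37C. ONE-Glo luminescence was read; sodium butyrate at 4.5 mM final served as control.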
Numbers stand for hits; n = inactive; u = inconclusive; x = no result shown; [ ] = dose if it differs, or a comment. Sampled rows, rich in hits. Any-hit rate of the full collection: about 7.5%. The call rests on the fitted dose curve; in most records, active means well fitted curve in the direction sought with a large enough effect; inconclusive means small, poorly fitted or top-dose-only effect, or another doubt; inactive means no such curve, though single readings can be large; an effect the other way counts as inactive or inconclusive.

SMILES	ELG1 genotox	NPC1 prom act	Rab9 prom act	FLuc counter	SMN2 splice up
Cc1sc(N)nc1-c1ccc(Oc2ccccc2)cc1	u	n	n	23.9µM	x
COC(=O)c1nc(-c2ccc(C)cc2)oc1N(C)C	n	n	n	19µM	n
Oc1ccc(Cl)cc1CNc1cnc2ccccc2c1	n	n	n	n	x
Cc1cc(C)c2c(N)c(C(=O)c3ccccc3)oc2n1	x	x	x	24µM	n
CC(C)(CNC(=O)c1ccc(-c2ccccc2Cl)o1)N1CCOCC1	13µM	u	u	u	x
Cc1ccccc1C(=O)Oc1ccc2ccc(O)cc2c1	5.8µM	u	n	6.7µM	x
Oc1c(N=Nc2ccccn2)ccc2ccccc12	u	n	n	1.35µM	n
COc1cccc(NC(=O)CN(C)C(=O)C2CCN(C(=O)c3ccccc3C)CC2)c1	n	n	n	n	x
CCn1ccc(C(=O)Nc2ccccc2SC)n1	u	u	4.5µM	u	14µM
Cc1ccc(F)cc1NC(=O)CCc1c(C)nn(-c2ccc(N3CCCCC3)nn2)c1C	n	u	n	11µM	x
O=C(O)C/C(=C\c1cc2c(cc1Br)OCO2)c1nc2ccccc2s1	n	n	n	n	x
CC(=O)Nc1ccc(-c2cc(C(=O)O)c3ccccc3n2)cc1	n	n	n	3.38µM	x
Cn1c(=O)c(C(=O)NCc2ccccc2)c(O)c2ccccc21	n	u	u	17µM	x
O=C(Nc1ncc(Cc2ccc(Cl)cc2)s1)c1ccc2c(c1)CC(c1ccccc1)OC2=O (centres undefined)	x	x	x	n	n
O=C(NCCc1ccc(Cl)cc1)c1cc(-c2ccc(Cl)cc2)n[nH]1	x	x	x	n	x
Cc1noc(C)c1CSc1nc2ccccc2c(=O)n1-c1ccccc1	u	n	n	n	u
CCN1CCN(c2ccccc2NC(=O)c2ccc(-n3cccn3)cc2)CC1	n	n	n	n	x
Nc1sc(-c2ccccc2)cc1C(=O)N/N=C/c1ccc(Cl)cc1	n	n	n	6.01µM	x
CCc1ccc(NC(=O)CSc2nnc3[nH]c(=O)cc(-c4ccccc4)n23)cc1	x	x	x	1.51µM	x
CC(=O)N1c2ccc(S(=O)(=O)N3CCC(C(=O)NCc4ccc(N(C)C)cc4)CC3)cc2CC1C (centres undefined)	n[9.26 µM]	n	n	n	x
CC(=O)N1CCN(C(=O)c2ccco2)CC1	n	n	n	n	x
O=C(NC(=S)NC(CO)Cc1ccccc1)c1ccc(F)cc1 (centres undefined)	u	1.26µM	3.98µM	n	x
Cn1c(=O)n(C)c2cc(/C=C3/NC(=O)N(Cc4ccccc4)C3=O)ccc21	9.2µM	n	n	n	n
Cc1ccc(S(=O)(=O)Nc2cc3c4c(c2)CCN4C(=O)CC3)cc1	10µM	n	n	n	x
CC(C)c1cc2c(c(O)c1O)[C@@]13CCCC(C)(C)C1CC2OC3=O (some centres undefined)	n	n	n	u	x
SMILES	ELG1 genotox	NPC1 prom act	Rab9 prom act	FLuc counter	SMN2 splice up
CC1CCC2C(=O)N(c3ccc(C(=O)NCc4ccccc4)cc3)C(=O)C2C1 (centres undefined)	n	n	n	n	n
COc1ccc(/C=C/C(=O)NC2CC3CCC2C3)cc1 (centres undefined)	u	n	n	17µM	x
COc1cc2cc(C(=O)Nc3ccccc3)c(N)nc2cc1OC	n	n	n	12µM	n
Oc1c(C2=NCCNC(C(F)(F)F)=C2)ccc2ccccc12	9.2µM	2.82µM	2.24µM	4.78µM	11.2µM
CCOC(=O)c1c(C)[nH]c(C(=O)C(C)Sc2ccc(Cl)cc2)c1C (centres undefined)	n	n	u	27µM	n
CCN(C(=O)CSc1nc(-c2ccc(C(C)C)cc2)no1)c1ccccc1	x	x	x	9.53µM	x
COc1ccc(OC(=O)c2cnn(-c3ccccc3)c2C)cc1	u	3.16µM	3.16µM	4.78µM	u
CSc1nnc(-c2ccc(F)cc2)o1	n	n	n	n	n
CCOC(=O)N1CCC(NC(=O)Cn2ncc3c4ccccc4n(C)c3c2=O)CC1	n	n	n	19µM	n
O=C(Nc1nccs1)c1cc(Cl)nc2ccccc12	n	n	n	n	x
NC(=O)c1cn(-c2ccccc2)nc1-c1cccnc1	n	n	n	n	n
CCCN(CCC)C(=O)CSc1nnc2cc(C)c3cc(C)cc(C)c3n12	x	x	x	n	x
Cc1ccc(/C=N/NC(=O)c2ccc(Br)o2)s1	u	u	u	u	16µM
O=C(O)CSc1nc(-c2cccs2)cc(C(F)(F)F)n1	n	n	n	n	n
C/C(=N\NC(=O)C1CCCC1)c1ccc(Cl)cc1Cl	n	n	n	n	x
CC1=C(C(=O)OC2CCCC2)C(c2ccccc2Cl)CC(=O)N1 (centres undefined)	x	x	x	n	n
COc1cc(/C=C/C(=O)NC(=O)c2ccccc2O)ccc1OC(C)=O	u	u	u	3.01µM	x
O=C(N[C@@H](Cc1c[nH]c2ccccc12)C(=O)O)c1ccc(Cl)cc1	n	n	n	17µM	n
CN(C)c1ccc(/C=N/OC(=O)Nc2ccccc2Cl)cc1	n	n	n	24µM	x
Cc1cccc(Cc2ncc(C(F)(F)F)cc2Cl)c1	n	n	n	n	x
Clc1ccc(-n2ncc3c(NCc4ccc5c(c4)OCO5)ncnc32)cc1	u	n	n	u	n
COc1ccc(-c2noc(N(c3nc(-c4ccc(OC)c(OC)c4)no3)c3ccccc3OC)n2)cc1OC	x	x	x	n	n
O=C(Nc1ccccn1)c1ccc(NC(=O)c2ccco2)cc1	u	2.2µM	2.2µM	11µM	13µM
c1ccc(CN=C2NN=C(c3ccccc3)CS2)cc1	n	u	4.47µM	19µM	u
COc1ccc(NC(=O)c2ccc3c(c2)n(C)c(=O)n3C)cc1	u	n	n	u	u
SMILES	ELG1 genotox	NPC1 prom act	Rab9 prom act	FLuc counter	SMN2 splice up
O=C(Nc1ccc(OCc2ccccc2)cc1)c1cccs1	u	2.8µM	4.5µM	17µM	x
O=C(Nc1ccc(-c2ccc3nncn3n2)cc1)C1CCCC1	n	n	n	19µM	u
Cc1ccc2c(c1)C(=O)C(=O)N2CCOc1ccccc1	u	n	n	13µM	n
Cc1ccc(S(=O)(=O)N2CCCC2)cc1C(=O)NCc1ccccc1CN1CCCC1	n	n	n	n	x
COc1ccc(-c2cc3nc4n(c(=O)c3s2)CCCCC4)cc1	2.6µM	0.63µM	0.71µM	1.3µM	x
CC1=NN(c2ccccc2)C(=O)/C1=C\N(O)c1ccccc1	n	n	n	u	x
COc1ccc(CNC(=O)C2CC(c3ccc(OC)cc3)=NO2)cc1 (centres undefined)	n	n	n	n	n
O=C(OCC(=O)c1c[nH]c2ccccc12)C1=COCCO1	u	u	3.5µM	15µM	u
Cc1ccc(C(=O)Nc2ncc(Cc3ccccc3)s2)o1	u	1.4µM	3.2µM	0.95µM	x

Compound activity (PubChem)
